From PubChem BioAssay AID504697 (The Scripps Research Institute Molecular Screening Center, 2011)
Calls of active or inactive are those of the source.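 How the source made its calls: active means EC50 at or below 10 µM; inactive means EC50 above 10 µM.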

Assay: fluorescence interference artefacts, compound only, dose response, artefact control for cardiac thin filament activator project, biochemical, no RTF in test wells (AID 504697);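 further: emission near 535 nm under roughly 485 nm excitation as for IANBD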
Details: compound-only fluorescence in RTF assay buffer with Ca2+ (no RTF in test wells), artifact counterscreen
With `COc1ccc(S(=O)(=O)N2CN(Cc3ccco3)c3nc4ccccc4nc32)cc1` the EC50 was > 71.5 µM (inactive). In the case of `O=C(OCCN1C(=O)c2cccc3c(N4CCOCC4)ccc(c23)C1=O)c1ccc(Cl)cc1Cl`, the EC50 is reported as 2.52 µM (active). With `Cc1cc(/C=C2/C(=O)N(C)C(=S)N2C)ccc1N1CCCC1` the EC50 was 28.8 µM (inactive). In the case of `Cn1cc(/C=C2\SC(=S)N(NC(=O)c3ccccc3)C2=O)c2ccccc21`, the EC50 is reported as 9.01 µM (active). With `CNC(=O)N(O)C1N(C)C(=O)N(CC(=O)OC)C1(C)C` (stereo not drawn) the EC50 was > 71.5 µM (inactive). With `CC(C)Sc1nc2ccc(Br)cc2[nH]1` the EC50 was > 71.4 µM (inactive). With `CN1CCC2(CC1)C1CN(C)CC=C1C(C#N)=C(N)C2(C#N)C#N` (stereo not drawn) the EC50 was 23.5 µM (inactive). For `CN(/N=C/c1ccc(-c2ccc([N+](=O)[O-])cc2)o1)c1ccccc1`, the EC50 was > 71.5 µM (inactive). In the case of `O=c1[nH][nH]c(C(F)(F)F)c1C=Nc1cccc(Cl)c1`, the EC50 is reported as > 71.5 µM (inactive). For `CC1(C)CC(=O)C=C(Nc2ccccc2N)C1`, the EC50 was > 71.5 µM (inactive). With `COc1ccc2nc(-c3ccccn3)[nH]c2c1` the EC50 was > 71.5 µM (inactive). In the case of `C=CCn1c(=O)[nH]c2nc3cc(N=CN(C)C)c(C)cc3nc2c1=O`, the EC50 is reported as 4.96 µM (active). For `CC(=O)Oc1ccc(N2C(=O)C3C(C2=O)C(C(=O)c2ccc(Cl)cc2)N2CCCC32)cc1` (stereo not drawn), the EC50 was 58.7 µM (inactive). For `O=C(Cn1cnc2c(cnn2-c2ccccc2)c1=O)Nc1ccc(S(=O)(=O)N2CCOCC2)cc1`, the EC50 was > 71.5 µM (inactive). In the case of `CN(/N=C/c1ccc(N(C)C)cc1)C1=NS(=O)(=O)c2ccccc21`, the EC50 is reported as 22.5 µM (inactive). With `O=C(c1cnc2ccccc2n1)N1CCN(c2ccc(C(F)(F)F)cn2)CC1` the EC50 was > 71.4 µM (inactive). In the case of `COC(=O)C(=N/Nc1ccccc1C(=O)OC)/C(C)=N/O`, the EC50 is reported as > 71.5 µM (inactive). With `CN1c2ccccc2C(O)=C(C(=S)Nc2ccc(F)c(Cl)c2)S1(=O)=O` the EC50 was > 71.5 µM (inactive). For `Cc1ccc(C)c(C(=O)CSc2n[nH]c(C(C)C)n2)c1`, the EC50 was > 71.5 µM (inactive). With `COc1ccccc1NS(=O)(=O)c1cc([N+](=O)[O-])ccc1N/N=C/c1c(C)[nH]c2ccccc12` the EC50 was 9.25 µM (active). In the case of `CCCN1C=CC(=CC=C(C#N)C#N)C=C1`, the EC50 is reported as 19.9 µM (inactive). In the case of `CCc1ccc(C(=O)NNC(=O)c2cccc(N3C(=O)CCC3=O)c2)cc1`, the EC50 is reported as > 71.5 µM (inactive). For `CCN(CC)c1ccc(/C=C2\SC(N)=NC2=O)cc1`, the EC50 was 30.6 µM (inactive).
